TRHR enhancer: qHTS for Small Molecule Agonists and Allosteric Enhancers of Human TRH Receptor: Primary Screen for Enhancers. TRHR cells, fluo-8 calcium fluorescence, EC20 TRH enhancement. enhancement, % at 2 µM. 360,000 compounds, 0.66% hits; in the data active = enhancement above about 30%
Target sequence (P34981 whole entry, looked up): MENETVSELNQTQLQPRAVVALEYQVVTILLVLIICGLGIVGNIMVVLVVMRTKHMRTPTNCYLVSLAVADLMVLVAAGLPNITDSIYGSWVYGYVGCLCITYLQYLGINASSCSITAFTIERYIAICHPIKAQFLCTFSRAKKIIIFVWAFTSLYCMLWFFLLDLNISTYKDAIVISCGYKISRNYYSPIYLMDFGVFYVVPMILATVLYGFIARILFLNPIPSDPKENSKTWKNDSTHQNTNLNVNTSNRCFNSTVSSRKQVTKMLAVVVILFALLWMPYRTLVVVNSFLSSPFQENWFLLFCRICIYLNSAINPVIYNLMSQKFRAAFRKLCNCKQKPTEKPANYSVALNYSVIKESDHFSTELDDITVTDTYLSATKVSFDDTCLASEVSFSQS
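Enhancer read-out: after compound pinning and an initial kinetic agonist-mode read, an EC20 of TRH (10 nM final) was injected and fluo-8 calcium signal (Ex 480/Em 530) followed at 1 s/cycle for 100 cycles in TRHR-expressing cells.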
D1 antagonist: Antagonist of Human D 1 Dopamine Receptor: qHTS | D(1A) dopamine receptor (Homo sapiens), P21728 | HEK293 TREx D1 cells, calcium flux, dopamine EC80; active compounds read low | activity change, negative = inhibition, % at 10 µM | 360,000 compounds, 3.2% hits | AID 504652, 2011; in the data active = activity change below about -30%
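Kinetic fluorescence of a calcium dye serves as the read-out. D1-expressing Hek293 Trex cells, induced overnight at 30 C, are exposed to compound for 180 s before an EC80 dopamine addition, then read 180 s further.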
D1 potentiator: Potentiators of Human D1 Dopamine Receptor: qHTS; D(1A) dopamine receptor (Homo sapiens), P21728; HEK293 TREx D1 cells, calcium flux, dopamine EC20 potentiation; potentiation, % at 10 µM; 360,000 compounds, 0.036% hits; AID 504651, 2011; in the data active = potentiation above about 30%
TRHR ag: qHTS for Small Molecule Agonists and Allosteric Enhancers of Human TRH Receptor: Primary Screen for Agonists; Thyrotropin-releasing hormone receptor (Homo sapiens), P34981; TRHR cells, calcium flux fluo-8, FDSS agonist mode; activation, % at 2 µM; 360,000 compounds, 0.18% hits
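TRHR-expressing cells, plated overnight in medium with 10% serum, were loaded with fluo-8 calcium dye at room temperature. After a 10 s baseline, library compound was pin-added and calcium release was recorded kinetically (ex 480/em 530) as agonist response.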
GRP78 ERSR act: qHTS for Inducers of the Endoplasmic Reticulum Stress Response (ERSR) in Human Glioma: qHTS. U87-MG GRP78 promoter luciferase reporter, 16 h. Potency, µM, usual class: activators. 420,000 compounds, 0.02% hits; active = well fitted activation curve with a large enough effect; note: series mostly up to about 76 µM; nearly all actives have a fitted effect of over 35% in size
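Stably transfected U87-MG human glioma cells carrying a GRP78-based luminescent sensor were seeded at 1000 cells/well, pin-dosed with compounds and incubated 16 h. Luciferase reagent was then added, and end-point luminescence was read after 10 min at room temperature.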
D1 ag: Allosteric Agonists of the Human D1 Dopamine Receptor: qHTS; 360,000 compounds, 1% hits; D(1A) dopamine receptor (Homo sapiens), P21728; HEK293 T-REx D1 cells, calcium flux, agonist mode; activation, % at 2 µM
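Tetracycline-induced HEK293 TREx D1 cells, force-coupled to calcium signalling, were dye-loaded with a no-wash calcium kit. Compound was pin-added after a 10 s baseline. Fluorescence was read kinetically at 1 cycle/s for 180 s, with calcium rises flagged as agonism.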
Hits are given with their value; . = inactive; / = no result shown; ! = not confirmed by another sample. Only some compounds are listed: those with a hit (about 4% of all), similar ones and a draw of the others. Cut-off read from the data, not from the text of the source, unless noted: active = activation above about 30%; inactive = the rest.

SMILES | TRHR enhancer | D1 antagonist | D1 potentiator | TRHR ag | GRP78 ERSR act | D1 ag
Cc1cccc2sc(NC(=O)CSc3cn[nH]n3)nc12 | . | . | / | . | . | .
COc1ccc([C@H]2CC(=O)C=C(c3ccc(C)c(F)c3)C2)cc1 | . | . | . | . | . | 56.3
O=C1c2ccccc2N2C(=O)c3ccccc3C2N1Cc1ccco1 (configuration not stated) | . | -50 | . | . | . | .
COc1ccc(N2CCN(C(=O)Cc3coc4ccc(C)cc34)CC2)cc1 | . | -68 | . | . | . | .
COC(=O)c1sc(NC(=S)NC(=O)c2ccccc2C)nc1C | . | . | . | . | . | 92
Cc1cccc(Nc2n[nH]c(=S)s2)c1C | . | . | . | . | . | .
CC(=O)c1c(C)[nH]c(C(=O)COC(=O)c2ccc(Cl)nc2)c1C | . | -41 | . | . | . | .
COc1cc2ccnc(Cc3cccc(OC)c3OC)c2cc1OC | . | -44 | . | . | . | .
COC(=O)c1cn(NC(=O)c2ccc([N+](=O)[O-])c(C)c2)c(=O)c2ccccc12 | . | . | . | . | . | .
O=[N+]([O-])c1ccc(-c2csc(Nc3ccccc3)[n+]2Cc2ccccc2)cc1 | . | -40.6 | . | . | . | .
COc1cccc(C2C=C(c3ccc(Br)s3)Nc3ncnn32)c1OC (configuration not stated) | . | . | . | 32.8 | . | 48.4
Cc1ccc2[nH]c(O)c(N=NC(N)=S)c2c1 | . | . | . | . | . | .
O=[N+]([O-])c1ccc(CNc2cccc(F)c2)s1 | . | . | . | . | . | .
NC(=O)C1CCN(c2nc(-c3ccc(Br)cc3)cs2)CC1 | . | -46! | . | . | . | .
N=c1n(N)c2ccccc2n1CC(=O)c1ccc(Br)cc1 | 33 | . | . | . | . | .
CC(C)COP(=O)(c1ccc(N(C)C)cc1)C(O)c1cccnc1 (configuration not stated) | . | -86.5 | . | . | . | .
Clc1ccc(OCc2cc(-c3ccccc3)no2)cc1Cl | . | . | . | . | . | .
COc1ccc(/C=C/C(=O)Nc2ccccc2C(=O)NCC(c2ccc(OC)cc2)N(C)C)cc1 (configuration not stated) | . | . | . | . | . | .
CCCCn1c(N)c(N(CC(C)C)C(=O)C2CC(=O)N(c3ccccc3C(C)CC)C2)c(=O)[nH]c1=O (configuration not stated) | . | . | . | . | . | .
COc1ccc(Cl)cc1NC(=S)N1CC(C)OC(C)C1 (configuration not stated) | 33 | . | . | . | . | .
O=S(=O)(NCCN1CCCC1)c1cccc2cccnc12 | . | . | . | . | . | .
COc1cc2c(cc1O)C(Cc1ccc(O)cc1)[N+](C)(C)CC2 (configuration not stated) | / | / | / | / | . | /
Cc1ccc(CNC(=O)CN(C2CCCCC2)S(C)(=O)=O)cc1 | . | . | . | . | . | .
COc1cc(Br)c(C(=O)c2nccc3cc(OC)c(OC)cc23)cc1OC | . | -31 | . | . | . | .
COc1ccc(Nc2ncccc2C(=O)O)cc1 | . | / | . | . | . | .
SMILES | TRHR enhancer | D1 antagonist | D1 potentiator | TRHR ag | GRP78 ERSR act | D1 ag
CCC1CN(C(=O)N2CCC(C(=O)NCCC3=CCCCC3)CC2)c2cc(C)ccc2O1 (configuration not stated) | . | -31 | . | . | . | .
CCc1ccc(NC(=S)N2CCN(c3cccc(OC)c3)CC2)cc1 | . | -31.3 | . | . | . | .
O=C(NCc1cccs1)c1cccc(N2CCCC2=O)c1 | . | . | . | . | . | .
COc1cc(CNC2CCC(C)C2)cc(OC)c1 (configuration not stated) | . | -48 | . | . | . | .
CSC1(SC2=NCCN2)SC2(NCCN2)S1 | / | / | / | / | . | /
CC(C)(C)c1ccc(OCCCNCc2ccccc2)cc1 | . | . | . | . | . | 61
Cc1ccc(NC(=O)CSc2n[nH]c(N)n2)cc1S(=O)(=O)N1CCOCC1 | . | -64 | . | . | . | .
Clc1cc(Br)ccc1OCCCNCc1ccccc1 | . | . | . | . | . | 55
Cc1cc2[nH]c(=O)c(=O)[nH]c2cc1S(=O)(=O)N1CCN(c2cccc(C(F)(F)F)c2)CC1 | . | -62! | . | . | . | .
COc1ccc(N(C(=O)c2ccccc2)S(=O)(=O)c2cccs2)cc1 | . | . | . | . | 31.6µM | .
C/C=C/c1ccc(OCCN2C(=O)NC(C)(C)C2=O)c(OC)c1 | . | . | . | . | . | .
O=C(NCCN1C(=O)S/C(=C\c2ccc(Cl)c([N+](=O)[O-])c2)C1=O)C1=COCCO1 | . | -56.9 | . | . | . | .
COc1cccc(NC(=O)c2cc(=O)c3ccccc3o2)c1 | . | . | . | . | . | .
O=C(NNC(=S)Nc1ccccc1)c1cccnc1 | 41 | . | . | . | . | .
O=C1Nc2ccccc2C(O)(C(=O)NCc2ccc3c(c2)OCO3)N1c1ccc(Cl)c(Cl)c1 (configuration not stated) | . | . | . | . | . | 31
O=C(CSCc1cnn(-c2ccccc2)c1-n1cccc1)NCc1cccnc1 | . | . | . | . | . | .
O=C(NNC(=S)NC(=O)c1ccccc1[N+](=O)[O-])c1ccccc1O | . | . | . | . | . | .
O=C(Nc1ccc(Br)cc1)N1CCc2ccccc2C1 | . | . | . | . | . | .
COc1ccc(OCc2cc(C(=O)N(C)CCC3CCOCC3)no2)c(Cl)c1 | . | -41 | . | . | . | .
COc1ccc(NC(=O)C2CCN(Cc3cnn(-c4ccccc4)c3-n3cccc3)CC2)cc1OC | . | -34.0 | . | . | . | 35.3
COc1ccc(C(=O)Nc2ccccc2C(=O)O)cc1Cl | . | . | . | . | . | .
CC(C)(C)NC(=O)CSc1nc2scc(-c3ccccc3)c2c(=O)[nH]1 | . | . | . | . | . | .
COC(=O)Nc1ccc2ccc3c(NC(=O)OC)ccc4ccc1c2c43 | / | / | / | / | . | /
CCOC(=O)C1=NOC(COc2ccccc2C=O)C1 (configuration not stated) | . | . | . | . | . | .
CC(C)CCN1CCN(CCCc2ccccc2)CC1CCO (configuration not stated) | . | . | . | . | . | .
COC(=O)c1sc(NC(=O)c2c(-c3ccccc3)noc2C)nc1C | . | . | . | . | . | .
C#CCNC(=O)C1=C[C@H](C2CCCCC2)C[C@H](OCc2ccc(CO)cc2)O1 | . | -35.3 | . | . | . | .

Source: PubChem (National Center for Advancing Translational Sciences (NCATS))
